From PubChem BioAssay
Activity calls are given as the source filed them.

What was measured:
[1] = optical density shifts of acrAB sulA E. coli – strain DRC41, OD650, 48 h, E. coli filamentation inducer project, primary screen (AID 1152); conditions: higher = more signal, called active from +8 up or from −8 down;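 note: E. coli MC1000 strain DRC41 lacking acrAB efflux pump and sulA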
[2] = probe aLefty1 binding on compound microarray – biochemical, small-molecule microarray, 635/667 nm fluorescence, primary screen (AID 1153); conditions: higher = more signal;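 note: score merges spot fluorescence with signal-to-noise ratio from the scanned slide images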
[3] = plasmodial surface anion channel blockers, osmotic lysis – cell-based, P. falciparum Indochina, OD700, 1 h, primary screen (AID 1154); conditions: P. falciparum Indochina infected RBC osmotic lysis, higher = more signal, called active from +8 up or from −8 down
[4] = plasmodial surface anion channel blockers, osmotic lysis – cell-based, P. falciparum Indochina, OD700, 2 h, primary screen (AID 1155);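 note: lysis reports solute entry through the parasite surface anion channel PSAC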; conditions: P. falciparum Indochina infected erythrocytes, higher = more signal, called active from +8 up or from −8 down
[5] = changes in parasitized red cell lysis, either direction – P. falciparum Indochina, OD700, 3 h, PSAC antagonist project, primary screen (AID 1156); conditions: P. falciparum-infected erythrocytes, osmotic lysis, higher = more signal, called active from +8 up or from −8 down
[6] = plasmodial surface anion channel blockers, osmotic lysis – cell-based, P. falciparum Indochina, OD700, 18 h, primary screen (AID 1157); conditions: P. falciparum Indochina infected erythrocytes, osmotic lysis OD700, 18 h; higher = more signal, called active from +8 up or from −8 down
[7] = S6 kinase pathway phospho-S6 level changes – cell-based, A549, cytoblot, luminescence, serum-stimulated, primary screen (AID 1158); conditions: 5 h, higher = more signal;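 note: serum-stimulated A549 lung adenocarcinoma cells; signal is phosphorylated S6 detected by cytoblot immunostaining with HRP secondary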
[8] = biological target: NADPH oxidase 2 (Homo sapiens) (UniProt P04839); test: compounds shifting NOX2 Amplex Red fluorescence – cell-based, HEK293-NOX2, PMA-stimulated, NOX inhibitor project, primary screen (AID 1159); conditions: 45 min, higher = more signal, called active from +8 up or from −8 down; note: test concentration not given here
[9] = biological target: NADPH oxidase 4 (Homo sapiens) (UniProt Q9NPH5); test: compounds shifting NOX4 Amplex Red fluorescence – cell-based, HEK293-NOX4, tetracycline-induced, NOX inhibitor project, primary screen (AID 1160); conditions: HEK293-NOX4, Amplex Red H2O2 fluorescence, 45 min; higher = more signal, called active from +8 up or from −8 down
[10] = biological target: NADPH oxidase 5 (Homo sapiens) (UniProt Q96PH1); test: compounds shifting NOX5 Amplex Red fluorescence – cell-based, HEK293-NOX5, NOX inhibitor project, primary screen (AID 1161); conditions: HEK293-NOX5, ionomycin, 45 min, higher = more signal
NADPH oxidase 5 (Homo sapiens), sequence (Q96PH1 whole entry, looked up): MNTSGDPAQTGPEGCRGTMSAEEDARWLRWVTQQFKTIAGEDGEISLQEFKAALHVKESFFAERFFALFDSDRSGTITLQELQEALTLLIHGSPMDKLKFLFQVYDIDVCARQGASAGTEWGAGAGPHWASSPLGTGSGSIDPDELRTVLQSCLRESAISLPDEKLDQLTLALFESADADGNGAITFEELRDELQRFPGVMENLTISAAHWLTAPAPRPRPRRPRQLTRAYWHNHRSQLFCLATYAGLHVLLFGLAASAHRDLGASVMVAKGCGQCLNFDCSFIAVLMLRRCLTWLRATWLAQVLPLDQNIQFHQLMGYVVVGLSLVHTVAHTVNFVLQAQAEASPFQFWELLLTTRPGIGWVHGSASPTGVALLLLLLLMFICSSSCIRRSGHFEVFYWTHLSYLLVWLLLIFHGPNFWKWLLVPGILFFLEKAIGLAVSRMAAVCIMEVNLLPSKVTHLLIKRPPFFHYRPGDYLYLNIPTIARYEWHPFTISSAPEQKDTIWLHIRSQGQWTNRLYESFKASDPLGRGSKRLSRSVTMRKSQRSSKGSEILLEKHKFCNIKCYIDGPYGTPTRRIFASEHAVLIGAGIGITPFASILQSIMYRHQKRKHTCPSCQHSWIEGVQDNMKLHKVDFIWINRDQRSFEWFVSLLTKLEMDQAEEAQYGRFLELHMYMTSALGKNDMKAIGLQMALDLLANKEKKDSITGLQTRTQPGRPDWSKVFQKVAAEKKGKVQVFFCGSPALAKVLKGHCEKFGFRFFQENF

NADPH oxidase 2 (Homo sapiens), sequence (P04839 whole entry, looked up): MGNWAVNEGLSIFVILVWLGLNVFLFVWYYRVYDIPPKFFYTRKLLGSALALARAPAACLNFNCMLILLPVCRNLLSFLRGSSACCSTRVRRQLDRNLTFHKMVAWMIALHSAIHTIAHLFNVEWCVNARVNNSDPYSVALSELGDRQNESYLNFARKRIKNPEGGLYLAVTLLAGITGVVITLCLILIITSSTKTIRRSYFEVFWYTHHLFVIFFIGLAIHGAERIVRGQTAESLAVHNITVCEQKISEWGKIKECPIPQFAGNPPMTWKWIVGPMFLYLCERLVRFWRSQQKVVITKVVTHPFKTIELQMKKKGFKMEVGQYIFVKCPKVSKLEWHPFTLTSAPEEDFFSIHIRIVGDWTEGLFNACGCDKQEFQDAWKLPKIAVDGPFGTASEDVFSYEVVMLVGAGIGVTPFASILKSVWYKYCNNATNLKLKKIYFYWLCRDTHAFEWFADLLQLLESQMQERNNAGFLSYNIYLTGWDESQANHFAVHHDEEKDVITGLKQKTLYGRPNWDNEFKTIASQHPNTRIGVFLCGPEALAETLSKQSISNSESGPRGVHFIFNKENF
NADPH oxidase 4 (Homo sapiens), sequence (Q9NPH5 whole entry, looked up): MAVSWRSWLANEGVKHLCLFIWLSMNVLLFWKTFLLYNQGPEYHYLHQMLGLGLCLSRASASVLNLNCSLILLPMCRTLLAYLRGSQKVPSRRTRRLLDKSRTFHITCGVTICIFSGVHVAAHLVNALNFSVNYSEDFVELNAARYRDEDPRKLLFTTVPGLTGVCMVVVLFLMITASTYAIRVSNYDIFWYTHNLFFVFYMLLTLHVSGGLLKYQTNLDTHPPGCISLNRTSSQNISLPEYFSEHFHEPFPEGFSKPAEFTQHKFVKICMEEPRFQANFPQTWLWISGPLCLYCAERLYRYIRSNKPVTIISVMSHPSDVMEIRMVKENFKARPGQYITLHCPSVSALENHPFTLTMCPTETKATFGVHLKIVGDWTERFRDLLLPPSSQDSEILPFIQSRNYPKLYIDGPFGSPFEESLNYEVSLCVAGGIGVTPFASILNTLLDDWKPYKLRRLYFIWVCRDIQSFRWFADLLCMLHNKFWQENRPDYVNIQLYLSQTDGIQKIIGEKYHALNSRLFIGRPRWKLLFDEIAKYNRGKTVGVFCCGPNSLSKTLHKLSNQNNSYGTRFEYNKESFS

Row | SMILES | z-score [1] | composite z-score [2] | z-score [3] | z-score [4] | z-score [5] | z-score [6] | z-score [7] | z-score [8] | z-score [9] | z-score [10]
1 | C[C@@H]1CC[C@@H](C(=O)O)N[C@H]1c1cccc(N2CCOCC2)c1 | 0.563 (inactive) | -0.0984 | -0.0136 (inactive) | 0.18 (inactive) | 0.468 (inactive) | 0.247 (inactive) | 0.778 | -0.438 (inactive) | 0.65 (inactive) | 0.252
2 | CCN1C(=O)[C@H]2[C@H]3[C@H](O)[C@H](O)CC(=NOC(C)CN4CCCc5nc(C)c(C)cc54)[C@@H]3CC[C@H]2C1=O (stereo not given in full) | 0.223 (inactive) | 0.603 | 1.25 (inactive) | 0.59 (inactive) | -0.121 (inactive) | 0.588 (inactive) | -0.461 | -1 (inactive) | -0.772 (inactive) | -0.298
3 | O=C1C[C@@H](O)[C@@H](O)[C@@H]2[C@@H]3C(=O)N(C4CCCCC4)C(=O)[C@@H]3CC[C@@H]12 | -0.348 (inactive) | -0.395 | 0.733 (inactive) | 0.14 (inactive) | 0.265 (inactive) | -0.0387 (inactive) | -0.604 | -0.0439 (inactive) | 0.468 (inactive) | 0.0192
4 | CON=C(C)CCN1CCCCc2nc(C)c(C)cc21 | -1.23 (inactive) | 0.168 | -0.149 (inactive) | -0.117 (inactive) | -0.374 (inactive) | 0.269 (inactive) | -0.834 | -0.0289 (inactive) | -0.0593 (inactive) | -0.836
5 | COC(=O)[C@@H]1CC[C@H](C)[C@@H](c2ccc(Br)cc2)N1C(=O)C(F)(F)F | -0.643 (inactive) | -0.103 | 1.08 (inactive) | -0.0008 (inactive) | 0.266 (inactive) | 0.2 (inactive) | -0.56 | 0.301 (inactive) | 0.467 (inactive) | 0.18
6 | O=C1[C@H]2[C@H]3[C@H](O)[C@H](O)CC(=NO[C@@H]4O[C@H](CO)[C@@H](O)[C@H](O)[C@H]4O)[C@@H]3CC[C@H]2C(=O)N1c1cccc(Oc2ccccc2)c1 | -0.192 (inactive) | -0.0967 | -0.612 (inactive) | -0.0313 (inactive) | 0.271 (inactive) | 0.0606 (inactive) | -0.263 | 0.614 (inactive) | 1.02 (inactive) | 0.544
7 | C[C@@H]1CC[C@H]2C(=O)N3[C@@H](CC[C@@H](C)[C@@H]3c3ccc(Br)cc3)C(=O)N2[C@H]1c1ccc(Br)cc1 | -1.09 (inactive) | -0.0099 | 4.4 (inactive) | 1.07 (inactive) | 0.121 (inactive) | 0.689 (inactive) | 0.448 | 1.79 (inactive) | -1.8 (inactive) | 0.819
8 | CO[C@H]1C[C@@H]2C[C@H](O)CC(CC(=O)O[C@@H](C=CCC(C)C)C[C@@H]3CC[C@H](C)[C@@H](C1)O3)O2 | -0.55 (inactive) | -0.104 | 0.818 (inactive) | 0.41 (inactive) | 0.773 (inactive) | -0.0957 (inactive) | -0.254 | -1.17 (inactive) | 0.226 (inactive) | 1.2
9 | CC(C)CN1CCc2nc(-c3ccccc3)c3c(c2C1)CO[C@@H](C)C3 | 0.696 (inactive) | 0.123 | 1.56 (inactive) | 0.711 (inactive) | 0.61 (inactive) | 0.615 (inactive) | 0.418 | 2.18 (inactive) | -2.08 (inactive) | 0.551
10 | CCOC(=O)NN=C1C[C@@H](O)[C@@H](O)[C@@H]2[C@@H]3C(=O)N(CC)C(=O)[C@@H]3CC[C@H]12 | 0.539 (inactive) | -0.286 | -0.259 (inactive) | 0.072 (inactive) | -0.466 (inactive) | 0.182 (inactive) | -0.404 | -1.28 (inactive) | 0.199 (inactive) | 0.534
11 | CCO[C@H](c1cc(OC)cc([N+](=O)[O-])c1OC)[C@H](C)[C@@H](OC)[C@H](C)C=CCC(=O)OC | -0.321 (inactive) | 0.0367 | 2.26 (inactive) | 0.282 (inactive) | 0.528 (inactive) | 0.318 (inactive) | -0.421 | -1.73 (inactive) | -0.442 (inactive) | -1.11
12 | CCOC(=O)CCN1C(=O)[C@H]2[C@H]3[C@H](O)[C@H](O)CC(=NOCC(C)C)[C@@H]3CC[C@H]2C1=O | -0.214 (inactive) | -0.0051 | 6.67 (inactive) | 0.232 (inactive) | -0.0758 (inactive) | 0.134 (inactive) | -0.651 | 0.913 (inactive) | 0.783 (inactive) | 0.295
13 | C[C@@H]1CC[C@H]2C(=O)O[C@@H](CN=[N+]=[N-])CN2[C@H]1c1ccc(Br)cc1 | -2.31 (inactive) | -0.35 | 25.4 (active) | 8.11 (active) | 1.59 (inactive) | 2.16 (inactive) | 0.476 | -3.99 (inactive) | -3.91 (inactive) | -0.668
14 | COC(=O)[C@H](C)NC(=O)CCC1CC(OC(=O)NCc2ccc3c(c2)OCO3)CC2(CCCC(COC(=O)NCCCN3CCCC3=O)O2)O1 (stereo not given in full) | -0.37 (inactive) | 0.0326 | -0.881 (inactive) | 0.136 (inactive) | -0.257 (inactive) | -0.169 (inactive) | 0.0031 | 1.1 (inactive) | -1.51 (inactive) | -1.74
15 | C[C@@H]1CC[C@H]2C(=O)O[C@@H](COc3ccc(C(C)(C)C)cc3)CN2[C@H]1c1ccc(Br)cc1 | -0.113 (inactive) | -0.103 | 1.25 (inactive) | 0.937 (inactive) | -0.897 (inactive) | 0.588 (inactive) | -0.261 | -0.271 (inactive) | 0.562 (inactive) | 0.257
16 | CCOC(=O)[C@H](CC(C)C)NC(=O)CCC1CC(OC(=O)NCCc2ccc(F)cc2)CC2(CCCC(COC(=O)NCCCN3CCCC3=O)O2)O1 (stereo not given in full) | -0.237 (inactive) | -0.28 | 1.3 (inactive) | 0.0591 (inactive) | -0.172 (inactive) | -0.194 (inactive) | 0.181 | 0.575 (inactive) | 0.775 (inactive) | 0.802
17 | COC(=O)[C@@H]1CC[C@H](C)[C@@H](c2ccc(Br)cc2)N1C[C@H](O)CN=[N+]=[N-] | -0.972 (inactive) | 0.181 | 1.04 (inactive) | 0.852 (inactive) | 0.48 (inactive) | 0.541 (inactive) | 0.928 | -0.855 (inactive) | -1.08 (inactive) | -0.0951
18 | CC(C)(C)N1C(=O)[C@H]2[C@H]3[C@H](O)[C@H](O)CC(=NNC(=O)OCc4ccccc4)[C@H]3CC[C@H]2C1=O | -1.57 (inactive) | -0.0966 | 0.988 (inactive) | -0.0262 (inactive) | 0.374 (inactive) | -1.13 (inactive) | 0.827 | -1.18 (inactive) | -0.074 (inactive) | -1.11
19 | CCOC(=O)[C@H](Cc1ccccc1)NC(=O)CCC1CC(OC(=O)NCc2cccc3ccccc23)CC2(CCCC(COC(=O)NCCc3ccc(Cl)cc3)O2)O1 (stereo not given in full) | -1.37 (inactive) | 0.539 | 7.28 (inactive) | 0.618 (inactive) | -0.552 (inactive) | -0.687 (inactive) | 0.335 | 0.694 (inactive) | 0.92 (inactive) | 0.986
20 | CC(C)(C)N1C(=O)[C@H]2[C@@H]3C(=CC[C@H]2C1=O)C(=O)[C@H]1O[C@H]1[C@H]3O | -0.537 (inactive) | -0.328 | -0.23 (inactive) | -1.7 (inactive) | 0.0794 (inactive) | -2.24 (inactive) | 0.495 | -0.593 (inactive) | -0.168 (inactive) | 1.22
21 | O=C1[C@H]2[C@H]3[C@H](O)[C@H](O)CC(=NO[C@@H]4O[C@H](CO)[C@@H](O)[C@H](O)[C@H]4O)[C@H]3CC[C@H]2C(=O)N1c1ccc(F)cc1F | -0.205 (inactive) | 0.0865 | 2.95 (inactive) | 0.454 (inactive) | 0.887 (inactive) | 0.159 (inactive) | -0.56 | -0.307 (inactive) | 0.73 (inactive) | 0.667
